Shown are actives, neighbours in structure and some others; about 11% of the full set was active somewhere.
HP1b chromo inh = inhibitors of HP1-beta chromodomain binding to methylated histone tails. hit rate 0.56% among 390,000. P83916. Potency, µM (series often up to 114 µM), for the others: at the top dose activity change, negative = inhibition, hits mostly inhibitors. AlphaScreen HP1-beta / biotin-H3K9me3 peptide binding; further: nearly all actives have a fitted effect of over 70% in size
Target sequence (P83916 whole entry, looked up): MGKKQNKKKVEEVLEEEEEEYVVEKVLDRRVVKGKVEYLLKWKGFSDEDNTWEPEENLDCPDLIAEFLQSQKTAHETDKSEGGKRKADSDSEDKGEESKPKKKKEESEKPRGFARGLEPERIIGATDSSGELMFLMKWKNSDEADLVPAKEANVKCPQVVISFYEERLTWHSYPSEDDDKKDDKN
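Compound inhibition of the preformed complex between 50 nM HP1-beta and 50 nM biotinylated H3K9me3 peptide was read by AlphaScreen. Buffer was PBS pH 7.4 with 0.01% Tween-20. Incubations ran 30 min at room temperature, with 10 ug/mL donor/acceptor beads.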
JMJD2A Tudor inh = inhibitors of human JMJD2A Tudor domain; hit rate 4.4% among 390,000; AlphaScreen JMJD2A-Tudor / H3K4me3 peptide binding; O75164; Potency, µM (doses to about 114 µM), inactives show at the highest dose activity change, negative = inhibition, usual class: inhibitors; further: on the % scale 0 is the no-effect control and ±100 the full control effect; nearly all actives have a fitted effect of over 50% in size
G9a block = blocks human histone lysine methyltransferase G9a; Q96KQ7; G9a H3K9 monomethylation, AlphaScreen, 2 h; Potency, µM (titrated, usually from 102 µM), for inactives: at the top dose activity, negative = inhibition, usual class: inhibitors; hit rate 8.8% among 350,000; further: on the % scale 0 is the no-effect control and ±100 the full control effect; nearly all actives have a fitted effect of over 75% in size
Target sequence (Q96KQ7 913-1193 limits assumed): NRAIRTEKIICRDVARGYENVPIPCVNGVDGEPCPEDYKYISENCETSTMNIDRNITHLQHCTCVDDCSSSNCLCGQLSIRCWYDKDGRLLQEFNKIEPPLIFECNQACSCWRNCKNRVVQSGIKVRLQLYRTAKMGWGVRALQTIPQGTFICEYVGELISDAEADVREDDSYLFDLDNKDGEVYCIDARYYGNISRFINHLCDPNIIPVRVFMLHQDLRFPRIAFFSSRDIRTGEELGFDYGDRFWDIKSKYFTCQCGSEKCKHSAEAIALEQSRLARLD
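Quantitative HTS format: methyltransferase activity on a biotin-tagged H3K9 peptide is measured by AlphaScreen, using a rabbit anti-monomethyl-H3K9 antibody with streptavidin donor and anti-IgG acceptor beads. Final levels are 20 nM enzyme, 500 nM peptide, 20 uM SAM; 2 h RT.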
L3MBTL1 inh = L3MBTL1 (human) inhibition | hit rate 0.66% among 230,000 | AID 485360 | AlphaScreen L3MBTL1–H3K9me1 peptide binding | Q9Y468 | Potency, µM (top dose mostly 57.1 µM), inactives show at the top dose activity, negative = inhibition, actives largely listed as inhibitors; further: on the % scale 0 is the no-effect control and ±100 the full control effect; nearly all actives have a fitted effect of over 60% in size
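AlphaScreen assay: L3MBTL1 (50 nM final) was preincubated 30 min at room temperature with biotinylated H3(1-15)K9me1 peptide (75 nM final), then 30 min with library compounds; streptavidin donor and nickel chelate acceptor beads (10 ug/mL final) added, 30 min dark.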
BAZ2B inh = BAZ2B (human) inhibition | hit rate 4.4% among 360,000 | Q9UIF8 | AlphaScreen BAZ2B-H3K14Ac peptide displacement | Potency, µM (highest dose often 114 µM), inactives show at the top dose activity change, negative = inhibition, hits mostly inhibitors; further: on the % scale 0 is the no-effect control and ±100 the full control effect; nearly all actives have a fitted effect of over 60% in size
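Compounds, titrated to a top concentration of 110 uM, were incubated 30 min at room temperature with preformed BAZ2B/acetyl-K14 H3 peptide complex (50 nM each). Proximity signal was measured by AlphaScreen after 20 min with beads.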
* = called active by the depositor; ? = inconclusive; / = no result shown; [ ] = remark or other dose. The call rests on the fitted dose curve; in most records, active means well fitted inhibition curve with a large enough effect; inconclusive means small, poorly fitted or top-dose-only effect; inactive means no such curve, though single readings can be large or run the other way. Potency means the concentration at half of the fitted maximal effect.

SMILES	HP1b chromo inh	JMJD2A Tudor inh	G9a block	L3MBTL1 inh	BAZ2B inh
COCCN(C(=O)CSc1nnc(-c2cccs2)n1N)c1c(N)n(Cc2ccccc2)c(=O)[nH]c1=O	50%	-6%	56µM*	/	-4%
CCC(C)Sc1nc2c(c(=O)[nH]c(=O)n2C)n1CCc1ccccc1 (stereo not given)	15%	6%	-12%[59 µM]	-8%	9%
COc1ccc(C(=O)N/N=C(/C)c2ccc(N3CCCCC3)cc2)cc1	8%	50µM*	20%[59 µM]	-4%	2%
O=C1NC(=S)N/C1=C\c1ccccc1OCc1ccc(C(=O)O)cc1	-8%	79µM*	/	5%	-1%
CC(C)C[C@@H](CN)NC(=O)c1nc[nH]c1C(=O)N[C@@H](C)C(=O)CNC[C@H](CC(C)C)NC(=O)c1nc[nH]c1C(=O)N[C@@H](CC(=O)O)C(=O)O	88%	79µM*	/	/	/
CC(=O)Nc1ccc(S(=O)(=O)N(Cc2ccccc2)Cc2ccccc2)cc1	28%	-18%	-2%[59 µM]	/	-8%
CCc1ccccc1-n1nnnc1SCC(=O)Nc1ccc(N2CCN(C)CC2)cc1	50%	10%	50µM*	/	?
O=C(CNC(=O)c1ccc(-c2ccccc2)cc1)OC(C(=O)Nc1cc(C(F)(F)F)ccc1Cl)c1ccccc1 (stereo not given)	/	-8%	/	/	/
O=C(CC(C(=O)O)c1cccc(Br)c1)c1ccc(Cl)cc1 (stereo not given)	37%	-4%	21%	/	2%
O=C(Nc1ccc(Cl)c(C(F)(F)F)c1)C(Cc1ccccc1)NS(=O)(=O)c1cccc2nsnc12 (stereo not given)	24%	-13%	-1%[59 µM]	/	/
Cc1ccc(CN2CCN(/N=C/c3cccnc3)CC2)cc1	3%	-25%	11%[59 µM]	-16%	-33%
O=C(COC(=O)C(Cc1ccccc1)NC(=O)c1cccs1)NCc1ccccc1 (stereo not given)	34%	2%	-5%[12.7 µM]	0%	-2%
CCn1c(SCC(=O)Nc2sc3c(c2C#N)CCC(C(C)(C)C)C3)nnc1-c1ccco1 (stereo not given)	8%	-21%	-33%	-9%	2%
CC1CN(Cc2ccccc2Cl)CC(C)O1 (stereo not given)	?	4.5µM*	8.9µM*	/	32µM*
CCOC(=O)C(CC)Sc1ncnc2c1c(-c1ccccc1)cn2-c1ccc(OC)cc1 (stereo not given)	33%	-4%	16%[59 µM]	/	5%
CCc1cccc(CN2CCC(CNC(=O)Nc3ccc(Cl)cc3)CC2)c1	27%	-19%	-13%	-9%	50µM*
CC(=O)c1ccc(NC(=O)c2ccc3nc(-c4ccco4)c(-c4ccco4)nc3c2)cc1	8.9µM*	45µM*	1.8µM*	/	11µM*
C=CCOc1ccc2ccccc2c1CNn1c(C)n[nH]c1=S	27%	?	/	18%	41%
Cc1c(C)n(CC(O)CN2CCOCC2)c2ccccc12 (stereo not given)	71µM*	22µM*	13µM*	-5%	/
NS(=O)(=O)c1ccc(N=Nc2c[nH]c(=O)c(O)c2)cc1	50µM*	7.1µM*	11µM*	?	7.9µM*
O=S(=O)(NC1CCCC1)c1ccc(S(=O)(=O)NC2CCCC2)cc1	37%	-4%	12%	-10%	-4%
O=C(NCC1CCCCC1)C1(CC2CC(c3ccc(Cl)cc3)=NO2)CCNCC1 (stereo not given)	38%	-18%	45µM*	3%	-1%
OC1CCN(Cc2cccc(Oc3ccccc3)c2)CC1	17%	-9%	-1%[59 µM]	6%	1%
Cc1ccc(C)c(N2CCN(C(c3ccc(N(C)C)cc3)c3nnnn3C(C)(C)C)CC2)c1 (stereo not given)	-42%	?	4.5µM*	-11%	-8%
CC1(C)Cc2c(ccc3ccccc23)/C(=C/C(=O)N2CCCCC2)N1	-12%	-58%	?	-9%	50µM*
SMILES	HP1b chromo inh	JMJD2A Tudor inh	G9a block	L3MBTL1 inh	BAZ2B inh
O=C(Cc1ccc([N+](=O)[O-])cc1)Nc1ccc(Cl)cc1	31%	-12%	40µM*	-23%	-12%
CCOC(=O)CSc1nnc(Cc2cc(=O)[nH]c(=O)[nH]2)n1-c1ccc(Cl)cc1	5%	?	50µM*	2%	-1%
COc1cccc(Nc2nc(NCCO)c3ccccc3n2)c1	11%	-35%	?	/	-12%
Cc1cccc(OCCn2c(S(=O)(=O)O)nc3ccccc32)c1	7%	-18%	/	-2%	-6%
COc1ccc(CC(=O)Oc2ccc(Br)cc2F)cc1S(=O)(=O)N1CCOCC1	2%	-12%	50µM*	2%	7%
O=C(N/N=C/c1ccccn1)c1cc(C2CC2)[nH]n1	47%	56µM*	?	-34%	11µM*
C/C(=N\NC(=O)c1c(C)nc2ccccn12)c1ccccc1F	16%	-9%	-3%	/	?

Screens deposited in PubChem BioAssay by National Center for Advancing Translational Sciences (NCATS).
